This is a sample that favours compounds with a hit; in the whole collection about 2.4% have one here.
D2 ag-1: HTS Assay for Allosteric Agonists of the Human D2 Dopamine Receptor: Primary Screen for Agonists; D(2) dopamine receptor (Homo sapiens), P14416; HEK293 T-REx D2 cells, calcium flux agonist mode; activation, % at 2 µM; actives 0.53% (n = 340,000);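 active = activation over 3 SD above normal in the single-dose calcium agonist read, cut at about 30% in these data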; also: 0% is about no effect
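Agonism is scored from calcium flux in a force-coupled, inducible HEK293 cell line expressing D2, read kinetically for 180 s after compound addition against dopamine controls.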
D2 PAM-1: HTS Assay for Positive Allosteric Modulators of the Human D2 Dopamine Receptor: Primary Screen for Potentiators | D(2) dopamine receptor (Homo sapiens), P14416 | HEK293 T-REx D2, calcium flux, EC20 dopamine potentiation | potentiation, % at 10 µM | actives 0.34% (n = 340,000) | AID 485347, 2010;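 active = potentiation over 3 SD above the plate norm, cut at about 30% in these data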; also: 0% is about no effect
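Cells plated with tetracycline inducer and held overnight at 30 C; calcium dye loaded 30–90 min at room temperature; baseline taken, compound added and read 180 s; EC20 dopamine then added and read 180 s.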
D2 PAM-2: Beta-Arrestin HTS for Positive Allosteric Modulators of the Human D2 Dopamine Receptor: Potentiators. actives 0.23% (n = 360,000). D(2) dopamine receptor (Homo sapiens), P14416. DiscoveRx D2 beta-arrestin cells, luminescence, 90 min; 100% = 57 uM dopamine signal. AID 624464, 2012. potentiation, % (no concentration beside the values); in the data active = potentiation above about 50%; inconclusive = mostly about 30% to 49%
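PathHunter D2 cells, attached overnight at 37 deg C, received compound in DMSO plus dopamine at EC20 (50 nM final) for 90 min at 37 deg C. Beta-arrestin recruitment was read as luminescence after 1 h with detection reagent at ambient temperature.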
D2 antag: HTS Assay for Allosteric Antagonists of the Human D2 Dopamine Receptor: Primary Screen for Antagonists; D(2) dopamine receptor (Homo sapiens), P14416; HEK293 TREx D2 cells, calcium flux, dopamine EC80; inhibition, % at 10 µM; actives 2% (n = 340,000); AID 485344, 2010; in the data active = inhibition above about 30%; inactive = below that, where a call was filed; also: 0% is about no effect
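Dopamine at EC80 is the agonist stimulus; test compounds precede it by 180 s. Calcium flux read kinetically in a force-coupled, inducible HEK293 T-REx D2 cell line.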
D2 ag-2: Beta-Arrestin HTS for Positive Allosteric Modulators of the Human D2 Dopamine Receptor: Agonists; D(2) dopamine receptor (Homo sapiens), P14416; DiscoveRx PathHunter D2 beta-arrestin, luminescence, 90 min; 100% = 57 uM dopamine signal; activation, % (no concentration beside the values); actives 0.084% (n = 360,000); in the data active = activation above about 40%; inconclusive = between about 15% and that limit
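Agonist mode: compounds alone added to overnight-plated D2 PathHunter cells for 90 min at 37 C, with 57 uM final dopamine (EC100) defining full response. Beta-arrestin recruitment detected by chemiluminescent reagent, read after 1 h at ambient temperature.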
D3 ag: qHTS of D3 Dopamine Receptor Agonist: D3 Dopamine Receptor B-arrestin Agonist Confirmatory Assay. shares compounds with D2 ag-1. DiscoveRx D3 beta-arrestin cells, luminescence, 90 min. Potency, µM (titrated, usually from 76.9 µM), inactives show at the highest dose activation, hits mostly activators. actives 4% (n = 2,300). AID 720506, 2013;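 also: potency is read from the fitted curve at half-maximal effect; 100% = dopamine control response; nearly all actives have a fitted effect of over 70% in size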
Target sequence (P35462 whole entry, looked up): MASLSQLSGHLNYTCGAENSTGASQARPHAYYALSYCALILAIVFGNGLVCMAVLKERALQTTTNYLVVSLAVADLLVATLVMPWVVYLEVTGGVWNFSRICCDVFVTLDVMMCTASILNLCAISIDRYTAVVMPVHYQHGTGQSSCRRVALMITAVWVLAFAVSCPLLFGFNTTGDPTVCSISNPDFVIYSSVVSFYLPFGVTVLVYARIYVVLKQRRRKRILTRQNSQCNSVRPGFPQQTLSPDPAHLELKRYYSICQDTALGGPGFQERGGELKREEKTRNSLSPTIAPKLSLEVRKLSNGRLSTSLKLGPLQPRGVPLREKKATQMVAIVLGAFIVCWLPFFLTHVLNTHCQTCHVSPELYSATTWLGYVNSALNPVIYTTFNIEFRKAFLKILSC
D2 ag-3: qHTS of D3 Dopamine Receptor Agonist: D2 Dopamine Receptor B-arrestin Agonist Counterscreen; AID 720507, 2013; actives 5.9% (n = 2,300); Potency, µM (doses to about 76.9 µM), inactives show top-dose activation, actives largely listed as activators; shares compounds with D2 ag-1; DiscoveRx PathHunter D2 beta-arrestin, luminescence, 90 min; response scale: percent relative to full dopamine signal; also: potency is read from the fitted curve at half-maximal effect; % of control where 0% means no effect; nearly all actives have a fitted effect of over 70% in size
Active calls of the source: *; ? = inconclusive; nt = not tested or not shown. Unless noted, calls follow the shape of the dose curve; as a rule, active = well fitted activation curve with a large enough effect; inconclusive = small, poorly fitted or top-dose-only effect; inactive = flat fitted curve, though single readings scatter.

SMILES	D2 ag-1	D2 PAM-1	D2 PAM-2	D2 antag	D2 ag-2	D3 ag	D2 ag-3
O=C(CCc1nc2ccccc2c(=O)[nH]1)Nc1ccc(Cl)c(Cl)c1	70*	-23	15	54*	?	?	?
CC(CCCCCCCCC(=O)O)N(CCO)C(=O)OC(C)(C)C (centres undefined)	0	7	-6	-2	-4	-2%	-3%
CCOC(=O)C1CCN(Cc2cccc(OCc3ccccc3)c2)CC1	74*	-21	22	86*	48*	14%	?
CN(CC(=O)NNC(=O)CNC(=O)c1cccs1)S(=O)(=O)c1ccc(Cl)cc1	42*	-4	-28	10	2	-5%	5%
O=C(NCCc1ccccc1)c1coc(=O)c(Br)c1	39*	0	2	13	2	4%	14%
Cc1ccc(N2CC(NC(=O)C3CCCC3)CC2=O)cc1 (centres undefined)	1	0	nt	nt	nt	nt	nt
Cn1ccc(C(=O)Nc2ccc3c(c2)OCCO3)n1	0	8	4	22	3	-5%	-3%
COc1cc(CNc2ncc(-c3ccc(Br)cc3)n2C)cc(OC)c1OC	-1	-11	-4	2	0	nt	nt
O=C(CCN1CCN(c2ccccc2)CC1)N/N=C/c1ccccc1OC(F)F	75*	-22	9	88*	?	-5%	?
O=C(CN1CCN(c2ncccn2)CC1)Nc1ccccc1-n1cccc1	38*	-12	-12	-21	5	1%	16%
O=C1c2ccccc2[C@@H]2C[C@H]3O[C@H]3CCN12	nt	nt	-4	nt	-4	nt	nt
CCCn1c2ccccc2c2cnn(CC(=O)NCCCN3CCN(c4ccccc4)CC3)c(=O)c21	22	-25	-32	88*	0	17%	9%
O=C(Nc1ccc(F)cc1)C1CC2CCC1C2 (centres undefined)	nt	nt	-4	nt	13	-10%	-6%
O=C(CN1CCc2ccccc2C1)Nc1cc(S(=O)(=O)N2CCOCC2)ccc1N1CCCC1	76*	-41	-39	83*	3	-4%	11%
CCCn1cc(SCC(=O)NC2CCCC2)c2ccccc21	-1	1	-14	-16	-8	-18%	-1%
Clc1cc(Br)ccc1OCCn1ccnc1	-1	-6	-9	22	0	nt	nt
Nc1nc(N)nc(-c2ccc(Cl)c(Cl)c2)n1	2	-6	-3	-9	-1	-1%	-4%
COc1ccc(-n2nc(C(=O)NCCc3ccc(OC)c(OC)c3)c3c4ccccc4n(C)c3c2=O)cc1	-1	7	nt	nt	nt	nt	nt
COc1ccc(-c2nc3n(n2)C(c2ccccc2OC)C(C(=O)Nc2cccnc2)=C(C)N3)cc1 (centres undefined)	-1	6	nt	nt	nt	nt	nt
c1ccc(-c2nccc(-c3ccc(-n4cnc5ccccc54)cc3)n2)cc1	0	4	-10	-5	-3	nt	nt
CCN1CCN(c2ccc(S(=O)(=O)N3CCOCC3)cc2NC(=O)c2ccc(C)cc2C)CC1	0	6	1	9	4	-2%	-3%
COc1ccccc1N1CCN(CCCNC(=O)Nc2ccccc2C)CC1	23	-26	-12	87*	2	-12%	3%
